Source: PubChem BioAssay (National Center for Advancing Translational Sciences (NCATS))
Shown are actives, neighbours in structure and some others; about 2.5% of the full set was active somewhere.
Pol beta inh: DNA polymerase beta (human) inhibition. P06746. AID 485314. actives 1.3% (n = 340,000). Pol beta primer extension/strand displacement, fluorescence kinetic. Potency, µM (doses to about 114 µM), without a hit: top-dose activity change, negative = inhibition, hits mostly inhibitors; also: % is scaled to controls: 0 for no effect and ±100 for the full control effect
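Curves were derived by four-parameter Hill fits of normalized qHTS data. The kinetic fluorescent primer-extension read was taken at 0 and 10 min after 50 nM substrate, following a 15 min room-temperature preincubation of 10 nM enzyme with compounds.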
POLH inh: DNA polymerase eta (human) inhibition; Potency, µM (titrated, usually from 114 µM), for inactives: top-dose activity change, negative = inhibition, most hits filed as inhibitors; AID 588591; actives 1.2% (n = 390,000); Q9Y253; recombinant Pol eta, fluorescent DNA replication assay; also: % is scaled to controls: 0 for no effect and ±100 for the full control effect
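Pol eta (10 nM) was preincubated with compounds for 15 min at room temperature, after which fluorescent replication substrate (50 nM final) was added to start the reaction. Fluorescence was read kinetically at 0 and 10 min.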
POLI inh: DNA polymerase iota (human) inhibition; Q9UNA4; Pol iota fluorescent replication assay, 10 min; Potency, µM (highest dose often 115 µM), without a hit: at the top dose activity, negative = inhibition, actives largely listed as inhibitors; actives 1% (n = 390,000); AID 588590
Target sequence (Q9UNA4 whole entry, looked up): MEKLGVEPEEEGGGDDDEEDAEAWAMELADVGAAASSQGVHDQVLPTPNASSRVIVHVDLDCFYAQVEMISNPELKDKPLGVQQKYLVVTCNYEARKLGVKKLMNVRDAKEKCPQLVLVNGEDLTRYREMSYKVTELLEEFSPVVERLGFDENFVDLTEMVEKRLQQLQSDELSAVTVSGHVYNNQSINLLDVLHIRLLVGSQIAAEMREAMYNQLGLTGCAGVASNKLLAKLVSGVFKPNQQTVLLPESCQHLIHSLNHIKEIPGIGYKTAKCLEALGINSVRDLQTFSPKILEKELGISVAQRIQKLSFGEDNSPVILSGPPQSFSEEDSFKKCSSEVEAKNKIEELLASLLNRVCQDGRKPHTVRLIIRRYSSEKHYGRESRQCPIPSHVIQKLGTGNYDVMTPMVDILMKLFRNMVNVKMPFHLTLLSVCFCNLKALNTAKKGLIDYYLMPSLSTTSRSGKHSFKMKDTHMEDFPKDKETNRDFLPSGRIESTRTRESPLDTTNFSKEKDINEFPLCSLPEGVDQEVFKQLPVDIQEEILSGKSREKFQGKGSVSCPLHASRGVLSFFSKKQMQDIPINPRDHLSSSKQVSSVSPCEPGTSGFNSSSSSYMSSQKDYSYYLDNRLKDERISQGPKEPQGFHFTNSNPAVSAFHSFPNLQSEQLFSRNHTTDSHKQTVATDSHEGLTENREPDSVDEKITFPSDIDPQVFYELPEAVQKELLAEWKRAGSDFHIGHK
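Fluorescent replication assay read twice, at 0 min and 10 min after adding 50 nM (final) substrate. Enzyme (10 nM) and compounds were first incubated 15 min at room temperature; enzyme-free buffer wells were negative controls.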
L3MBTL1 inh: blocks human L3MBTL1; Potency, µM (highest dose often 57.1 µM), for the others: at the highest dose activity, negative = inhibition, actives largely listed as inhibitors; AlphaScreen L3MBTL1–H3K9me1 peptide binding; Q9Y468; AID 485360; actives 0.66% (n = 230,000); also: % is scaled to controls: 0 for no effect and ±100 for the full control effect; nearly all actives have a fitted effect of over 60% in size
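Displacement of a biotinylated histone H3(1-15) peptide monomethylated at Lys9 (75 nM) from L3MBTL1 (50 nM) was measured by AlphaScreen after a 30 min room-temperature compound incubation; cefsulodin titration served as intraplate control.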
APE1 inh: inhibitors of human APE1 endonuclease; P27695; recombinant APE1, TAMRA/BHQ-2 abasic DNA cleavage fluorescence; Potency, µM (series often up to 65.8 µM), for the others: at the top dose activity change, negative = inhibition, most hits filed as inhibitors; actives 0.35% (n = 350,000);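 also: plate controls were vehicle for no effect and reference inhibitor for full effect; nearly all actives have a fitted effect of over 55% in size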
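Endonuclease cleavage of a quenched abasic-site DNA duplex (50 nM) by APE1 (0.75 nM) was tracked by TAMRA dequenching. Compounds were preincubated with enzyme 15 min at room temperature; data normalized to buffer-only and DMSO wells plus NSC13755 control.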
Pol kappa inh: blocks human DNA polymerase kappa activity; Q9UBT6; purified Pol kappa, fluorescent DNA synthesis assay, 10 min; Potency, µM (top dose mostly 107 µM), for inactives: at the top dose activity, negative = inhibition, most hits filed as inhibitors; actives 0.53% (n = 400,000); also: % is scaled to controls: 0 for no effect and ±100 for the full control effect
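First, compounds were pin-transferred onto 10 nM Pol kappa. After 15 min at room temperature, substrate was added to 50 nM final. Fluorescence was then measured kinetically at 0 and 10 min.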
Active calls of the source: *; ? = inconclusive; . = no result given; ! = not confirmed by another sample; [ ] = dose if it differs, or a comment. Calls follow the shape of the dose curve; as a rule, active = well fitted curve in the direction sought with a large enough effect; inconclusive = small, poorly fitted or top-dose-only effect, or another doubt; inactive = no such curve, though single readings can be large; an effect the other way counts as inactive or inconclusive. Potency is read from the fitted curve at half-maximal effect.

SMILES	Pol beta inh	POLH inh	POLI inh	L3MBTL1 inh	APE1 inh	Pol kappa inh
CCCC(=O)OCCNc1cc(SCc2ccco2)c2nonc2c1[N+](=O)[O-]	11µM*	11µM*	2.5µM*	?	6%	35µM*
CCCCCNC(=O)C1CCC(Cn2c(=O)c3sccc3n(CC(=O)N3CCCC3)c2=O)CC1 (configuration not stated)	2%	-19%	19%	.	.	13%
Cc1ccc(Cn2c(SCC(=O)NCc3ccco3)nc3ccsc3c2=O)cc1	-21%	6%	100µM*	-7%	-4%	-24%
COc1ccc(C)cc1NC(=O)CSc1ccc(-c2ccco2)nn1	-3%	?	32µM*	.	14%	?
O=C(Nc1ccc2c(c1)OCO2)c1cc2nc(C3CC3)cc(C(F)(F)F)n2n1	40µM*	?	?	?	-2%	-18%
COC(=O)c1cc2oc3ccccc3c2n1Cc1nc(-c2ccc(Cl)cc2)oc1C	24%	-14%	0%	.	.	4%
C#CCOCCOCCOCCNc1nc(N2CCN(C(=O)CCCCCCCCCCNC(=O)[C@@H](CCSC)n3cc(CCO)nn3)CC2)nc(N2CCN(C(=O)CCCCCCCCCCNC(=O)[C@H]([C@@H](C)CC)n3cc(CCCCN=C(N)N)nn3)CC2)n1	.	79µM*	?	-12%	?	-22%
CCCNc1nc2nc3ccccn3c(=O)c2cc1C(=O)NCCN1CCOCC1	9%	-5%	55%	.	19%	-6%
O=c1cc(O)c2sc(Nc3ccc(Cl)c(F)c3)nc2[nH]1	-26%	-8%	15%	.	8%	-16%
COC(=O)c1cc(COc2ccc3c4c(c(=O)oc3c2)CCCC4)c(C)o1	-1%	-9%	-12%	4%	0%	-3%
COc1cc(/C=C2\SC(=O)N(c3ccc(Cl)cc3)C2=O)cc([N+](=O)[O-])c1O	56µM*	-15%	6.3µM*	?	?	?
O=C1CCCc2cc(S(=O)(=O)N3CCCC(C(=O)NCc4ccc(Cl)cc4)C3)ccc2N1 (configuration not stated)	15%	-19%	43%	.	.	-6%
CN1CCc2cccc3c2[C@H]1Cc1ccc(O)c(O)c1-3	3%	-1%	18µM*	?	2%	-6%
CCC(C)Sc1ccc([C@H]2N[C@@](C)(C(=O)OC)[C@H]3C(=O)N(C)C(=O)[C@@H]23)cc1 (some centres not stated)	.	-15%	11%	4%	-6%	7%
COc1cccc(NS(=O)(=O)c2ccc3[nH]cc(C(=O)NC(C)c4ccccc4)c(=O)c3c2)c1 (configuration not stated)	40µM*	?	89µM*	.	.	?
C=C(C)Cn1c(=O)c2c(nc3n2CCN3c2cc(C)cc(C)c2)n(C)c1=O	-13%	-9%	79µM*	.	.	-6%
Cc1cccc(NC(=O)c2cc(-c3ccc(C)c(C)c3O)n[nH]2)c1	-9%	-26%	79µM*	.	48%	11%
CN(CC(=O)Nc1ccc(F)c(F)c1F)C(=O)/C=C/c1ccco1	.	?	50µM*	-17%	-40%	-38%
Cc1csc2nc(COC(=O)c3ccccc3NC(=O)COc3ccccc3F)cc(=O)n12	25µM*	-14%	-15%	.	.	6%[60.1 µM]
O=C(N/C=C/c1ccco1)Nc1cccc(Cl)c1	-15%	?	?	-15%	?	-42%
Cc1nn(-c2ccccc2Cl)c(Cl)c1/C=N/Nc1cccc(C(=O)O)c1	-3%	-6%	-3%	?	16%	-18%
CC1=NN(c2ccccc2)C(=O)C1N=Nc1ccc(N)cc1 (configuration not stated)	22µM*	-5%	?	25µM*	11%	-11%
O=C1CCCc2c1cc(-c1ccccc1)n2-c1ccc(O)cc1	39%	-7%	-10%	-12%	-5%	-14%
CC(C)(C)c1csc(NC(=O)Cc2cccs2)n1	22µM*	-28%	72%	-18%	?	-16%
Cc1ncc(CO)c2c1Oc1nc(-c3ccccc3)nc(SCC(=O)Nc3cccc(O)c3)c1C2	3%	?	?	.	-23%	-17%
SMILES	Pol beta inh	POLH inh	POLI inh	L3MBTL1 inh	APE1 inh	Pol kappa inh
O=C(COC(=O)c1ccc([N+](=O)[O-])s1)Nc1ccccc1	6.3µM*	?	89µM*	?	?	-3%
CC(C)(C)n1ncc2c(=O)n(Cc3ccc(OC(F)(F)F)cc3)cnc21	.	.	-8%	.	3%	-8%
Cc1ccc(S(=O)(=O)Oc2cccc(/C=N/Nc3ccc(C(=O)O)cc3)c2)cc1	-9%	79µM*	1%	-14%	-1%	5%
CCCCN(CCCC)CCNC(=O)Cn1nc(CC)n2c(cc3sc(C)cc32)c1=O	45%	-10%	25µM*	.	.	-6%
CCn1c(CNC(=O)c2ccc(OC)cc2)nnc1SCC(=O)Nc1ccccc1	8%	-10%	10%	.	.	-3%
CCN1/C(=C/C=C/c2sc3ccccc3[n+]2CC)Sc2ccccc21	.	40µM*	?	28µM*	24µM*	11µM*!
CN(C)c1ccc(/C=C/c2cc(N(C)C)nc3ccccc23)cc1	.	.	34%	.	.	10%
COc1ccc(/C=C/C(=O)c2c(O)c(OC)c3occc3c2OC)cc1OC	.	.	-11%	.	.	9%
OCc1ccc(O)c2ncccc12	-2%	-12%	?	18µM*	2%	2%
CCOc1ccc(NC(=O)c2cc3cc(C)ccc3n2C)cc1	-2%	-20%	23%	.	.	-20%
COC(=O)c1ccc(CS(=O)(=O)c2ccc(F)cc2)o1	35µM*	22µM*	-76%	.	4%	?
CCOc1ccccc1NC(=O)CN(C)S(=O)(=O)c1ccc(C(=O)N2CCOCC2)s1	-1%	-6%	-4%	.	.	-12%[60.1 µM]
CC1(C)CCCN(C(=O)c2ccc3c(c2NCCO)C(=O)c2ccccc2C3=O)C1	-28%	-30%	21%	35µM*	6%	-12%
COc1ccccc1/C=C/C1=CC2(C)CC1(C)C(c1ccccc1OC)CC2=O (configuration not stated)	.	.	.	.	5%[12.4 µM]	.
Cc1ccc(NC(=O)C2CCCN(c3nc4ccccc4s3)C2)c(C)c1 (configuration not stated)	11%	-7%	9%	.	.	3%
COc1ccc2c(c1)c1ccc3c(c1n2C)C(=O)C=CC3=O	19%	-4%	18µM*	-7%	?	3%
O=C(O)c1ccc(Cl)c(NC(=S)NC(=O)c2cccc(COc3ccccc3)c2)c1	25µM*	45µM*	78%	.	-5%	5%
CCCCCCN(C(=O)CCCCCN1C(=O)NC(c2ccc(C3CCCCC3)cc2)C(C(=O)OCc2ccccc2)=C1C)C(C(=O)NCCCC)c1ccc(OCC(=O)OC)c(C(=O)OC)c1 (configuration not stated)	-1%	.	.	.	0.45µM*!	.
Cc1cccc(C)c1NC(=O)Cn1c(=O)n(Cc2ccc(C(=O)NCc3ccco3)cc2)c(=O)c2sccc21	45µM*	.	45µM*	.	.	-21%
O=C(CNc1cccc(S(=O)(=O)N2CCOCC2)c1)Nc1ccccc1F	31%	-8%	0%	.	16%	-13%
